PubChem BioAssay (Tox21)
Inconclusive results are not listed. Active and inactive are the calls of the source. Unless noted, calls come from the whole dose curve; as a rule, active = well fitted curve in the direction sought with a large enough effect in the repeat runs; inconclusive = weak or mixed curves; inactive = no such curve, though single readings can be large; an effect the other way counts as inactive or inconclusive.

What was measured:
[1] = qHTS assay for small molecules that induce genotoxicity in human embryonic kidney cells expressing luciferase-tagged ATAD5 (AID 651632); note: % is set by controls: 0 for no effect and ±100 for the full control effect; nearly all actives have a fitted effect of over 15% in size
Method in brief: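 HEK293T cells carrying luciferase-tagged ATAD5 were given compound or DMSO vehicle and incubated 16 hr at 37C, 5% CO2. Luciferase activity was read after 30 min at room temperature with Amplite; a rise signals genotoxic stress.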

[2] = qHTS assay for small molecules that induce genotoxicity in human embryonic kidney cells expressing luciferase-tagged ATAD5 - cell viability (AID 651634; calls by dose curve; note: % is set by controls: 0 for no effect and ±100 for the full control effect; nearly all actives have a fitted effect of over 25% in size)
Method in brief: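 HEK293T cells carrying luciferase-tagged ATAD5, 2,000 cells/well, exposed to compound for 15.5 hr at 37C. Viability read as live-cell protease activity by CellTiter-Fluor fluorescence after 30 min at 37C.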

[3] = qHTS assay to test for compound auto fluorescence at 590 nm (red) in HepG2 cells (AID 720674); note: % is set by controls: 0 for no effect and ±100 for the full control effect
Method in brief: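 Compound auto-fluorescence is scored relative to Rose Bengal sodium, measured at 540/590 nm in live HepG2 cultures after 1 hr compound contact (37 C, 5% CO2).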

[4] = qHTS assay to test for compound auto fluorescence at 535 nm (green) in HepG2 cells (AID 720675); note: % is set by controls: 0 for no effect and ±100 for the full control effect
[5] = qHTS assay to test for compound auto fluorescence at 460 nm (blue) in HEK293 cells (AID 720678); note: % is set by controls: 0 for no effect and ±100 for the full control effect
Method in brief: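 Intrinsic compound fluorescence is recorded in live HEK293 cultures after overnight incubation at 37C, 5% CO2, using excitation 405 nm and emission 460 nm. Values are referenced to triamterene.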

[6] = qHTS assay to test for compound auto fluorescence at 590 nm (red) in HEK293 cells (AID 720679); note: % is set by controls: 0 for no effect and ±100 for the full control effect
Method in brief: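 Red autofluorescence, HEK293 cells: 2,000 cells/well; attach 4-5 hr 37C; add 23 nL cpd or DMSO; incubate o/n 37C 5% CO2; read Ex540/Em590; Rose Bengal sodium reference.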

[7] = qHTS assay to test for compound auto fluorescence at 535 nm (green) in HEK293 cells (AID 720680); note: % is set by controls: 0 for no effect and ±100 for the full control effect
[8] = qHTS assay to test for compound auto fluorescence at 460 nm (blue) in HEK293 cell free culture (AID 720681); note: % is set by controls: 0 for no effect and ±100 for the full control effect
Method in brief: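 Test compounds were pinned into cell-free culture medium (DMEM with 10% FBS) and fluorescence was read directly at Ex/Em 405/460 nm. Signals were expressed as fluorescence equivalents of triamterene, with DMSO vehicle as control.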

[9] = qHTS assay to test for compound auto fluorescence at 535 nm (green) in HEK293 cell free culture (AID 720682); note: % is set by controls: 0 for no effect and ±100 for the full control effect
Method in brief: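 Each library compound, or DMSO control, is added by pintool to medium alone, comprising DMEM and 10% FBS. Emission at 535 nm following 485 nm excitation is quantified against fluorescein.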

[10] = qHTS assay to test for compound auto fluorescence at 590 nm (red) in HEK293 cell free culture (AID 720683); note: % is set by controls: 0 for no effect and ±100 for the full control effect
Method in brief: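 Tox21 10K library compounds were pinned into cell-free DMEM with 10% FBS and fluorescence was read at excitation 540 nm. Activity is expressed as Rose Bengal sodium equivalency.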

[11] = qHTS assay to test for compound auto fluorescence at 590 nm (red) in HepG2 cell free culture (AID 720684); note: % is set by controls: 0 for no effect and ±100 for the full control effect
Method in brief: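 Red fluorescence (540 nm excitation, 590 nm emission) was measured after compound transfer into cell-free MEM supplemented with 10% FBS. Values are equivalencies against Rose Bengal sodium.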

[12] = qHTS assay to test for compound auto fluorescence at 460 nm (blue) in HepG2 cell free culture (AID 720685); note: % is set by controls: 0 for no effect and ±100 for the full control effect
Method in brief: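 Compound (23 nL) or DMSO pinned into cell-free MEM with 10% FBS; blue fluorescence read at 405/460 nm excitation/emission, expressed as auto-fluorescence equivalency to triamterene.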

[13] = qHTS assay to test for compound auto fluorescence at 535 nm (green) in HepG2 cell free culture (AID 720686); note: % is set by controls: 0 for no effect and ±100 for the full control effect
[14] = qHTS assay to test for compound auto fluorescence at 460 nm (blue) in HepG2 cells (AID 720687); note: % is set by controls: 0 for no effect and ±100 for the full control effect
Method in brief: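 Cells (2,000/well in MEM with 10% FBS) attached overnight at 37 C, then were exposed to compound or DMSO for 1 hr at 37 C, 5% CO2. Fluorescence read at Ex/Em 405/460 nm, expressed as triamterene-equivalent signal.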

[15] = qHTS assay for identifying genotoxic compounds that show differential cytotoxicity against isogenic chicken DT40 cell lines with known DNA damage response pathways - wild type cell line (AID 743012); note: % is set by controls: 0 for no effect and ±100 for the full control effect; nearly all actives have a fitted effect of over 60% in size
Method in brief: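 Wild-type DT40 cells (300/well) exposed to compounds for 40 hours at 37 C/5% CO2. Viability read by CellTiter-Glo luminescence after 30 min at room temperature.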

[16] = qHTS assay for identifying genotoxic compounds that show differential cytotoxicity against isogenic chicken DT40 cell lines with known DNA damage response pathways - Rev3 mutant cell line (AID 743014); note: % is set by controls: 0 for no effect and ±100 for the full control effect; nearly all actives have a fitted effect of over 55% in size
[17] = qHTS assay for identifying genotoxic compounds that show differential cytotoxicity against isogenic chicken DT40 cell lines with known DNA damage response pathways - Rad54/Ku70 mutant cell line (AID 743015); note: % is set by controls: 0 for no effect and ±100 for the full control effect; nearly all actives have a fitted effect of over 60% in size
[18] = qHTS assay to identify small molecule antagonists of the androgen receptor (AR) signaling pathway - cell viability counter screen (AID 743033; note: % is set by controls: 0 for no effect and ±100 for the full control effect; nearly all actives have a fitted effect of over 45% in size)
[19] = qHTS assay to identify small molecule antagonists of the androgen receptor (AR) signaling pathway using the MDA cell line - cell viability counter screen (AID 743041; note: % is set by controls: 0 for no effect and ±100 for the full control effect; nearly all actives have a fitted effect of over 45% in size)
Method in brief: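 MDA-kb2 AR-luc human breast carcinoma cells (MMTV-luciferase, AR/GR responsive) were treated with compounds plus R1881 agonist for 16 h at 37 °C. Viability was read as CellTiter-Fluor fluorescence in the same wells as the reporter assay.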

[20] = qHTS assay to identify small molecule antagonists of the thyroid receptor (TR) signaling pathway - cell viability counter screen (AID 743064); note: % is set by controls: 0 for no effect and ±100 for the full control effect; nearly all actives have a fitted effect of over 50% in size
Method in brief: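 CellTiter-Fluor readout, 30 min at 37 °C/5% CO2, following 23.5 h incubation of GH3.TRE-Luc cells with test compound and 1 nM T3 (final).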

[21] = test system: thyroid hormone receptor (rat, GH3 cells); experiment: qHTS assay to identify small molecule agonists of the thyroid receptor (TR) signaling pathway (AID 743066; calls by dose curve; note: % is set by controls: 0 for no effect and ±100 for the full control effect)
[22] = target: Estrogen receptor (Homo sapiens) (UniProt P03372); experiment: qHTS assay to identify small molecule antagonists of the estrogen receptor alpha (ER-alpha) signaling pathway (AID 743069; active = well fitted curve in the direction sought with a large enough effect in the signal ratio in the repeat runs, not every such curve was filed as active; the % refers to the signal ratio; note: % is set by controls: 0 for no effect and ±100 for the full control effect)
Method in brief: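 HEK293 cells stably carrying an ER-alpha-UAS-bla beta-lactamase reporter were pre-cultured overnight in 2% charcoal-stripped FBS medium. Test compounds in DMSO were added together with 17beta-estradiol for 18 hr at 37C. Read-out was fluorescence after 2 hr with LiveBLAzer B/G FRET substrate at room temperature.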

[23] = qHTS assay to identify small molecule antagonists of the estrogen receptor alpha (ER-alpha) signaling pathway - cell viability counter screen (AID 743074; calls by dose curve; note: % is set by controls: 0 for no effect and ±100 for the full control effect; nearly all actives have a fitted effect of over 45% in size)
[24] = target: Estrogen receptor (Homo sapiens) (UniProt P03372); experiment: qHTS assay to identify small molecule agonists of the estrogen receptor alpha (ER-alpha) signaling pathway (AID 743075; calls by dose curve; note: % is set by controls: 0 for no effect and ±100 for the full control effect)
[25] = target: Estrogen receptor (Homo sapiens) (UniProt P03372); experiment: qHTS assay to identify small molecule agonists of the estrogen receptor alpha (ER-alpha) signaling pathway using the BG1 cell line (AID 743079); note: potency is the fitted concentration of half-maximal effect; nearly all actives have a fitted effect of over 20% in size
[26] = qHTS assay to identify small molecule antagonists of the estrogen receptor alpha (ER-alpha) signaling pathway using the BG1 cell line (AID 743080; calls by dose curve;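 note: BG1 cells stimulated with 17beta-estradiol alongside compound; series mostly up to about 70 µM; % is set by controls: 0 for no effect and ±100 for the full control effect; nearly all actives have a fitted effect of over 25% in size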)
Method in brief: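 Readout is ONE-Glo luminescence, taken 30 min at room temperature after reagent addition, preceded by a CellTiter-Fluor viability read; BG1-Luc-4E2 cells had received compound and 17beta-estradiol for 21.5 h at 37 C.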

[27] = qHTS assay to identify small molecule antagonists of the estrogen receptor alpha (ER-alpha) signaling pathway using the BG1 cell line - cell viability counter screen (AID 743081);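 note: compound given together with 17beta-estradiol as the ER stimulus; series mostly up to about 70 µM; % is set by controls: 0 for no effect and ±100 for the full control effect; nearly all actives have a fitted effect of over 45% in size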
Aromatase (Homo sapiens) = Aromatase (Homo sapiens) (UniProt P11511); experiment: qHTS assay to identify aromatase inhibitors (AID 743083); note: series mostly up to about 70 µM; % is set by controls: 0 for no effect and ±100 for the full control effect; nearly all actives have a fitted effect of over 55% in size
[28] = qHTS assay to identify aromatase inhibitors - cell viability counter screen (AID 743084);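 note: cells stimulated with testosterone during compound exposure; % is set by controls: 0 for no effect and ±100 for the full control effect; nearly all actives have a fitted effect of over 55% in size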
[29] = target: Aryl hydrocarbon receptor (Homo sapiens) (UniProt P35869); experiment: qHTS assay to identify small molecule that activate the aryl hydrocarbon receptor (AhR) signaling pathway (AID 743085);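 note: HG2L7.5c1 human HepG2 liver cells with stably integrated DRE-driven firefly reporter; series mostly up to about 70 µM; % is set by controls: 0 for no effect and ±100 for the full control effect; nearly all actives have a fitted effect of over 15% in size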
Method in brief: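 Stably transfected human liver carcinoma cells (HG2L7.5c1; 20 DRE-firefly luciferase) were incubated 5 h, dosed, and kept 24 h at 37C. Agonism was scored from increased luciferase luminescence.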

[30] = qHTS assay to identify small molecule that activate the aryl hydrocarbon receptor (AhR) signaling pathway - cell viability counter screen (AID 743086)
Method in brief: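 HepG2-AhR-luc (HG2L7.5c1) cells, 4000/well, were preincubated 5 h at 37C, exposed to compound in qHTS format for 24 hr at 37C, then given CellTiter-Fluor for 30 min; viability was read as fluorescence in the reporter wells.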

[31] = target: Peroxisome proliferator-activated receptor gamma (Homo sapiens) (UniProt P37231); experiment: qHTS assay to identify small molecule agonists of the peroxisome proliferator-activated receptor gamma (PPARg) signaling pathway (AID 743094; active = well fitted activation curve with a large enough effect in the signal ratio in the repeat runs, not every such curve was filed as active; the % refers to the signal ratio; note: % is set by controls: 0 for no effect and ±100 for the full control effect)
Method in brief: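 GeneBLAzer PPARg UAS-bla HEK293H cells were plated, rested 5 h, then exposed to compounds for 17 h at 37C. Beta-lactamase activity was read by LiveBLAzer B/G FRET substrate fluorescence after 1 h at room temperature.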

[32] = qHTS assay to identify small molecule antagonists of the estrogen related receptor (ERR) signaling pathway - cell viability counter screen (AID 1224818)
Method in brief: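 ERR cells, 2,000 per well, compound added after 6 h and incubated 17.5 h at 37 C. Viability read by CellTiter-Fluor fluorescence after a further 30 min at 37 C.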

[33] = qHTS assay to identify small molecule antagonists of the estrogen related receptor (ERR) signaling pathway (AID 1224819;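 note: luminescence from an ERR-driven luciferase reporter measured with One-Glo reagent; series mostly up to about 46 µM; % is set by controls: 0 for no effect and ±100 for the full control effect; nearly all actives have a fitted effect of over 50% in size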)
Method in brief: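 ERR reporter cell line (NTP) plated at 2,000 cells/well, settled 6 h at 37C/5% CO2, then exposed to LOPAC compounds for 18 h at 37C. One-Glo luciferase luminescence read after 30 min at room temperature.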

[34] = qHTS assay to identify small molecule agonists of the estrogen related receptor (ERR) signaling pathway (AID 1224820)
Method in brief: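 Quantitative HTS of the LOPAC library used NTP ERR reporter cells treated 18 h at 37 C. Signal is luminescence after One-Glo addition and a 30 min room-temperature incubation.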

[35] = test system: estrogen-related receptor alpha (ERRalpha) with PGC-1alpha coactivator, human; experiment: qHTS assay to identify small molecule antagonists of the estrogen related receptor signaling pathway with the pleiotropic PPARgamma coactivator (PGC) (AID 1224821; calls by dose curve)
Method in brief: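 Quantitative HTS for antagonism: PGC/ERR cells received compounds after 6 h attachment and were incubated 18 h at 37 C, with luminescence (One-Glo) as the endpoint.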

[36] = qHTS assay to identify small molecule antagonists of the estrogen related receptor signaling pathway with the pleiotropic PPARgamma coactivator (PGC) cell viability counter screen (AID 1224822)
Method in brief: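 PGC/ERR cells rested 6 h, then compound-treated 17.5 h at 37 C. CellTiter-Fluor added for 30 min at 37 C, viability measured by fluorescence intensity.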

[37] = qHTS assay to identify small molecule agonists of the estrogen related receptor signaling pathway with the pleiotropic PPARgamma coactivator (PGC) (AID 1224823)
Method in brief: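 Cell-based luciferase assay in the NTP-supplied PGC/ERR line, 2,000 cells/well; 18 h compound exposure at 37 C, luminescence after One-Glo.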

[38] = qHTS assay to identify small molecule phospholipidosis (PLD) inducers (AID 1259344; active = well fitted curve in the direction sought with a large enough effect; an effect the other way counts as inactive or inconclusive)
Method in brief: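 HepG2 cells on collagen I, attached 4 h at 37 C, were co-treated with compound and LipidTOX Red dye for 24 h at 37 C, then fixed with paraformaldehyde plus Hoechst 33342 and imaged by high-content microscopy for phospholipid accumulation.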

[39] = target: Nuclear receptor subfamily 1 group I member 2 (Rattus norvegicus) (UniProt Q9R1A7); experiment: Rat pregnane X receptor (rPXR) activation by small molecules, qHTS assay (AID 1346983); conditions: rPXR luciferase reporter cells, One-Glo luminescence, 24 h; max activation: active compounds read high
Method in brief: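 Cell-based rPXR luciferase reporter assay, 2,000 cells per well, rested 5hr at 37 C before compound addition in DMSO, then 24 hr at 37 C. One-Glo reagent was added and luminescence read after 30 min at room temperature.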

Sequence of Estrogen receptor (Homo sapiens) (P03372 whole entry, looked up): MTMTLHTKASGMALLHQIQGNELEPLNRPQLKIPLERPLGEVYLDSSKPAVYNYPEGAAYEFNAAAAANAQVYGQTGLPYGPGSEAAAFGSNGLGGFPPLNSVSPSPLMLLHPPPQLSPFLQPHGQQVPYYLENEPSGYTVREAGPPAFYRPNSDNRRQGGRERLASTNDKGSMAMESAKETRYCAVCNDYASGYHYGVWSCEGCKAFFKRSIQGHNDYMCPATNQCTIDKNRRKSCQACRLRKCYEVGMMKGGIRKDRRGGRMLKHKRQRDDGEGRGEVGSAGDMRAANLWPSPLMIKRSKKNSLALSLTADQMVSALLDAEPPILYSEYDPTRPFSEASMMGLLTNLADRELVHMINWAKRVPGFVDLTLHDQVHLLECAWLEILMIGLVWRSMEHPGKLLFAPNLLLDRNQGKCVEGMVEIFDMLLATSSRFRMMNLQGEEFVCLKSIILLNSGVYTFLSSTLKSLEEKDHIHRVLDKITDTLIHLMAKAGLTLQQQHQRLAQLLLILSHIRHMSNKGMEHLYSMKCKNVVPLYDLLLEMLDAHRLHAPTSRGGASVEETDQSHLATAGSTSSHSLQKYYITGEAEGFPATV
Sequence of Nuclear receptor subfamily 1 group I member 2 (Rattus norvegicus) (Q9R1A7 whole entry, looked up): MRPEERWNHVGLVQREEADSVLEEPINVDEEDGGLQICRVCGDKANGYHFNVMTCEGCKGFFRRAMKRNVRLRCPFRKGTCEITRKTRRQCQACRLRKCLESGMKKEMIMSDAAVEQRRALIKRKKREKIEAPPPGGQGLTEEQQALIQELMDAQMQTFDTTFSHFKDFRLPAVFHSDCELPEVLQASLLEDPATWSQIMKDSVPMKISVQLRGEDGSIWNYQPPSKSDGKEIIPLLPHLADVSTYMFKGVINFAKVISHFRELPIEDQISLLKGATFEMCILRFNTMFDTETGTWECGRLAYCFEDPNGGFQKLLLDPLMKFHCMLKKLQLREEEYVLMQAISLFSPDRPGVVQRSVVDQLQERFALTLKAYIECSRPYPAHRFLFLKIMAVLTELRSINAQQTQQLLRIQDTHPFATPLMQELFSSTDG
Sequence of Aryl hydrocarbon receptor (Homo sapiens) (P35869 whole entry, looked up): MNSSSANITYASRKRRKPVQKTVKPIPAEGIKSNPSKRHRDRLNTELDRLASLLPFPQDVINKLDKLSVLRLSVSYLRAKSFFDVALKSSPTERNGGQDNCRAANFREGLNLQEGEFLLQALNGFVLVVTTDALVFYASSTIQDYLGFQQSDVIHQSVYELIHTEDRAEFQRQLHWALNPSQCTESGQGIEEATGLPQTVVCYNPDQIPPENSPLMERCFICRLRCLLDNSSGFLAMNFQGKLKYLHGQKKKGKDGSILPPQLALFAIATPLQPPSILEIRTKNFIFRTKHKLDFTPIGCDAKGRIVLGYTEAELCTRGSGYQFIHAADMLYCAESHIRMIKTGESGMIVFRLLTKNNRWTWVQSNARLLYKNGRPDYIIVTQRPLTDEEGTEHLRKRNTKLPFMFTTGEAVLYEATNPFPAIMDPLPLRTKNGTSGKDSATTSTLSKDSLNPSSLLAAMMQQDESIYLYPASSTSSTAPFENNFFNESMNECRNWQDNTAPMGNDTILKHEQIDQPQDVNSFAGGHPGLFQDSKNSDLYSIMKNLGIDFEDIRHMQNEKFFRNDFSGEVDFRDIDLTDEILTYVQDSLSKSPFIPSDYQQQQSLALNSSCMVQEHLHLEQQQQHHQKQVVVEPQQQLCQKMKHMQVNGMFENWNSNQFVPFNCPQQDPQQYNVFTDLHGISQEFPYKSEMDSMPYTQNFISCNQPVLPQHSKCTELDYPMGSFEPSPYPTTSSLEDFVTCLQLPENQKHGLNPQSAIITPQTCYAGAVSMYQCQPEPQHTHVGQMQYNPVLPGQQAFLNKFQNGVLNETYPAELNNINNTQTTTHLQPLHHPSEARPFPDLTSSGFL
Sequence of Aromatase (Homo sapiens) (P11511 whole entry, looked up): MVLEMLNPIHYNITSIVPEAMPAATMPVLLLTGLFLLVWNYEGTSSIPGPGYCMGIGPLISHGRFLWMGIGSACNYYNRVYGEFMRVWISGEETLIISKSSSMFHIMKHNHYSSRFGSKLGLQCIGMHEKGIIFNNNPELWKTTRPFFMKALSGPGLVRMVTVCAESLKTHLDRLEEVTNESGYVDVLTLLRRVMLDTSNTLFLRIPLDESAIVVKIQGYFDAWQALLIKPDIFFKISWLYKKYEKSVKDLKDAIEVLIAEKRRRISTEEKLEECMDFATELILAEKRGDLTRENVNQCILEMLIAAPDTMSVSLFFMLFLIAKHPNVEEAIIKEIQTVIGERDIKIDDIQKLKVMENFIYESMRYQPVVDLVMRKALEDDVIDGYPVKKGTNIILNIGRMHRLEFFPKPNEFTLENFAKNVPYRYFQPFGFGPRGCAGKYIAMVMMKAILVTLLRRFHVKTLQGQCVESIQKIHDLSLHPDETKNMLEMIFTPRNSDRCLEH
Sequence of Peroxisome proliferator-activated receptor gamma (Homo sapiens) (P37231 whole entry, looked up): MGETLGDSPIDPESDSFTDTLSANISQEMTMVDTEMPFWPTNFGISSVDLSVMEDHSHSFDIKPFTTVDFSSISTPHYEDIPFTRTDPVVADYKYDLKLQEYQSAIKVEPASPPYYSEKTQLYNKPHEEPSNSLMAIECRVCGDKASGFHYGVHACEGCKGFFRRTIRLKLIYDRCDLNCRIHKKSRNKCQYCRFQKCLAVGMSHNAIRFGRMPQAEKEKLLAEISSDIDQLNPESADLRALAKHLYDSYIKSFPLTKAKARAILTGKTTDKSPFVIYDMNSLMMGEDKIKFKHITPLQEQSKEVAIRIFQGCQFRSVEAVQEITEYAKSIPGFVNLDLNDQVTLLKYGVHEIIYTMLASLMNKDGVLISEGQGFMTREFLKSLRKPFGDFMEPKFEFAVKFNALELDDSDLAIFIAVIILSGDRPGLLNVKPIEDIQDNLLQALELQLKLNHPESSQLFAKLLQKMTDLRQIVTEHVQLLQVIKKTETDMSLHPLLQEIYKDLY

c1ccc(C2(c3ccccc3)CC2C2=NCCN2)cc1 (stereo not given)
inactive: Potency [1] | Potency [2] | outcome [3] | Potency [4] | Potency [5] | outcome [6] | Potency [7] | Potency [8] | Potency [9] | outcome [10] | outcome [11] | Potency [12] | Potency [13] | Potency [14] | Potency [15] | Potency [16] | Potency [17] | Potency [18] | Potency [19] | Potency [20] | Potency [21] | Potency [22] | Potency [23] | Potency [24] | Potency [26] | Potency [27] | Potency (Aromatase (Homo sapiens)) | Potency [28] | Potency [29] | Potency [30] | Potency [31] | Potency [32] | Potency [33] | Potency [34] | Potency [35] | Potency [36] | Potency [37] | Potency [38] | max activation [39] -1.58%
active: Potency [25] 0.7 nM
